Screen size: about 340,000 compounds; about 8,500 (2.5%) were called active. For the sample, actives were picked, then their nearest neighbours and some compounds at random. A number with no mark means an inactive call.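 The calls were made as follows: active = melting temperature shift of at least 10% of the positive control shift, at one fixed dose; inactive = the rest.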

The results in this text go back to PubChem BioAssay AID1259313 (Sanford-Burnham Center for Chemical Genomics, 2017).

This assay deals with Glutamate receptor ionotropic, NMDA 3A (GRIN3A) ligand-binding domain. Nature of the assay: binders of NR3A ligand-binding domain, primary screen, biophysical, differential scanning fluorimetry, uHTS (AID 1259313). Particulars: NR3A LBD differential scanning fluorimetry, at 25 µM, stronger effect = higher value, 0% = protein alone, 100% = glycine-bound protein.
As to `COc1ccc(/C=N/NC(=O)Nc2ccc3nsnc3c2)c(OC)c1`, the Tm shift relative to glycine control is -2.88%.

`OCCNc1nc(Nc2ccc(Cl)c(Cl)c2)nc2ccccc12`: the Tm shift relative to glycine control is 15.3% (active).

In the case of `COc1ccc(Cn2c(=S)[nH]c3cc(C(=O)N4CCCCC4)ccc3c2=O)cc1`, the Tm shift relative to glycine control was 0.18%.

For the molecule `CCCCn1c(N)c(N(CC(C)C)C(=O)CN(C)S(=O)(=O)c2ccc(F)cc2)c(=O)[nH]c1=O`, the Tm shift relative to glycine control is -1.73%.

Turning to `O=C(c1ccc(F)cc1)N1CCC(n2nnc3ccccc32)CC1`, the Tm shift relative to glycine control is 3.22%.

Regarding `COc1ccc(F)c(-c2nc(CN3CCC(c4ccccc4)CC3)c(C)o2)c1`, the Tm shift relative to glycine control was -0.88%.

Regarding `O=C(O)c1cscn1`, the Tm shift relative to glycine control is -2.23%.

On to `O=C(c1ccc[nH]c1=S)N1CCN(S(=O)(=O)c2ccc(Br)cc2Cl)CC1`, for which the Tm shift relative to glycine control is -0.43%.

Regarding `C=CCn1c(=NC(=O)c2cccs2)sc2cc(NC(C)=O)ccc21`, the Tm shift relative to glycine control was 2.65%.

For the molecule `COc1ccc(C2=NN(c3ccccc3)C(c3cccs3)C2)cc1` (stereo unspecified), the Tm shift relative to glycine control was 0.58%.

For `CN(C)S(=O)(=O)Oc1ccccc1C(=O)Nc1ccccc1Cl`, the Tm shift relative to glycine control was -0.92%.

`CCOC(=O)/C(C#N)=C\c1c(C)cc(C)c(COC(C)=O)c1C`: the Tm shift relative to glycine control was -1.41%.

Regarding `CCCCOC(=O)Cn1c(=O)n(CC(=O)OCCCC)c2cc(C)ccc21`, the Tm shift relative to glycine control was 10.7% (active).

Turning to `CCC1([N+](=O)[O-])COC(c2ccc(C)cc2)OC1` (stereo unspecified), the Tm shift relative to glycine control is -10.1%.

`COc1ccc(NC(=O)CS(=O)(=O)c2ccccc2)cc1`: the Tm shift relative to glycine control was 2.82%.

On to `COc1cc(NC(=O)COc2ccccc2Cl)ccc1NC(=O)C(C)C`, for which the Tm shift relative to glycine control is -1.36%.

As for `CC(Sc1sc(=S)sc1SC(C)C(=O)O)C(=O)O` (stereo unspecified), the Tm shift relative to glycine control was 3.28%.

`Cc1c(NS(=O)(=O)c2cccc(C(=O)Nc3ccc(SC(F)F)cc3)c2)c(=O)n(-c2ccccc2)n1C`: the Tm shift relative to glycine control was -4.82%.

Consider `CCC(=O)Nc1sc(C(=O)Nc2ccccc2)c(C)c1C(=O)OC`, for which the Tm shift relative to glycine control was 2.03%.

Consider `COc1ccc(/C=N/N=C/c2c[nH]c(=O)c(C#N)c2Nc2ccccc2)cc1`, for which the Tm shift relative to glycine control is 35.8% (active).

With `O=C(CC(c1ccccc1)c1ccccc1)NCC(O)c1ccc([N+](=O)[O-])cc1` (stereo unspecified), the Tm shift relative to glycine control is -6.68%.

On to `Cn1nnnc1SCC(=O)N1CCN(Cc2ccccc2)CC1`, for which the Tm shift relative to glycine control is 0.27%.

On to `CCN(CC)Cc1c(C(=O)OC)nnn1-c1nonc1N`, for which the Tm shift relative to glycine control was -0.56%.

With `Cc1cccc(NC(=O)Cn2c(=O)n(Cc3ccccc3)c(=O)c3c(C)c(C)sc32)c1`, the Tm shift relative to glycine control is 8.62%.

`COc1cccc(NC(=O)CN(C)C(=O)Cc2ccc(Cl)cc2Cl)c1`: the Tm shift relative to glycine control was -0.7%.

Consider `O=C(COc1ccc([N+](=O)[O-])cc1Cl)Nn1cnnc1`, for which the Tm shift relative to glycine control was 1.68%.

Regarding `Cc1ccccc1NC(=S)NNC(=O)c1cccc(Br)c1`, the Tm shift relative to glycine control was -6.22%.

Turning to `O=C(NN1C(=O)C2C3C=CC(O3)C2C1=O)c1ccncc1` (stereo unspecified), the Tm shift relative to glycine control is 2.17%.

`Cc1ccc(S(=O)(=O)N(CC(=O)Nc2cccc([N+](=O)[O-])c2)Cc2ccc(Cl)cc2)cc1`: the Tm shift relative to glycine control is 3.38%.

On to `O=C(Nc1ccccc1)c1ccccc1NC(=O)C(F)(F)F`, for which the Tm shift relative to glycine control is -1.92%.

Take `Cc1ccc(CNC(=O)CC2Sc3ccccc3NC2=O)cc1` (stereo unspecified): the Tm shift relative to glycine control is -1.5%.

For `C=CCn1c(C23CC4CC(CC(C4)C2)C3)n[nH]c1=S`, the Tm shift relative to glycine control is 0.44%.

Regarding `CCc1cc(C(=O)c2ccc(OC)cc2)c(NC(=O)CN2CCN(C)CC2)s1`, the Tm shift relative to glycine control was -0.69%.

As for `Cc1cc(NC(=O)COc2ccc([N+](=O)[O-])cc2)no1`, the Tm shift relative to glycine control was 1.03%.

Regarding `CCCC1=Nc2cc(C(=O)NCc3ccco3)ccc2Sc2ccccc21`, the Tm shift relative to glycine control was -20.6%.

With `Cc1ccc(NC(=O)Cn2c(=O)n(CCC(=O)NC3CCN(Cc4ccccc4)CC3)c(=O)c3ccccc32)cc1`, the Tm shift relative to glycine control is 0.79%.

For `Cc1ccc(Nc2nc(CSc3nnnn3-c3ccccc3)cc(=O)[nH]2)cc1`, the Tm shift relative to glycine control was 10.7% (active).

Take `Cc1ccc2cc(C)c(N3CCN(c4ccc(F)cc4)CC3)nc2c1`: the Tm shift relative to glycine control is 1.71%.

As to `Cc1ccc(S(=O)(=O)N(C)c2ccc(OCC(=O)OCc3ccc(C#N)cc3)cc2)cc1`, the Tm shift relative to glycine control was 12.6% (active).

For `O=C(COC(=O)c1ccncc1)Nc1ccc2c(c1)OCO2`, the Tm shift relative to glycine control was -0.26%.

On to `O=S(=O)(Nc1ccc2cn[nH]c2c1)c1ccccc1`, for which the Tm shift relative to glycine control is -1.96%.

With `Cc1cc(NC(=O)Nc2ccc(Cl)cc2)n(-c2ccccc2)n1`, the Tm shift relative to glycine control is 3.84%.

With `C=CCSc1nnc(Cn2c(=O)sc3ccccc32)n1C`, the Tm shift relative to glycine control was -0.55%.

For the molecule `COc1ccccc1NC(=O)CN1CCN(S(=O)(=O)c2ccc(Br)cc2)CC1`, the Tm shift relative to glycine control is 24.1% (active).

On to `c1c2c(cc3sc(N4CCCCC4)nc13)OCCO2`, for which the Tm shift relative to glycine control was 8.4%.

For the molecule `Cc1ccc(CC2CC(=O)N(c3cc(C)ccc3C)C2=O)cc1` (stereo unspecified), the Tm shift relative to glycine control was -1.45%.

In the case of `CCc1ccccc1NC(=O)CN(c1ccc(OC)cc1OC)S(=O)(=O)c1ccccc1[N+](=O)[O-]`, the Tm shift relative to glycine control was -2.68%.

In the case of `O=C(Nc1ccc(N2CCOCC2)nc1)c1c(F)cccc1F`, the Tm shift relative to glycine control was 1.58%.

Turning to `O=C(CCNS(=O)(=O)c1ccc(Br)s1)NCc1ccccc1Cl`, the Tm shift relative to glycine control is -2.24%.

With `CCOc1ccc(NC(=O)CCNC(=O)c2ccc(Br)cc2)cc1`, the Tm shift relative to glycine control was -4.23%.

With `Cc1ccc(S(=O)(=O)N(C)c2ccc(OCC(=O)NC3=NCCS3)cc2)cc1`, the Tm shift relative to glycine control was -0.31%.

With `Cc1[nH]c2ccccc2c1C(=O)COC(=O)c1c(-c2ccccc2)noc1C`, the Tm shift relative to glycine control was 18.8% (active).

As for `Cc1ccc(OCC(=O)Nc2ccc(C(=O)O)cc2NC(=O)COc2ccc(C)c(C)c2)cc1C`, the Tm shift relative to glycine control was -0.84%.

In the case of `CCc1nc(SCC(=O)NNC(=O)c2ccc(C)cc2)c2ccccc2n1`, the Tm shift relative to glycine control is -0.6%.

`Cc1ccc(-c2nn(-c3ccccc3)cc2C(=O)NC2CCC(O)CC2)cc1` (stereo unspecified): the Tm shift relative to glycine control is -1.68%.

Consider `Cc1c(CC(=O)N2CCN(C(=O)C3COc4ccccc4O3)CC2)c(=O)oc2c(O)c(O)ccc12` (stereo unspecified), for which the Tm shift relative to glycine control was 1.85%.

For `Cc1ccc(S(=O)(=O)N2CCCCC2)cc1C(=O)N1CCN(CCO)CC1`, the Tm shift relative to glycine control was 2.45%.

For `COc1cccc(/C=N/NC(=O)c2[nH]nc3c2CCc2ccccc2-3)c1O`, the Tm shift relative to glycine control is 20.4% (active).

In the case of `CC(=O)NC(Cc1c[nH]c2ccccc12)C(=O)NCCc1ccccc1` (stereo unspecified), the Tm shift relative to glycine control is 1.08%.

For `CSc1nc(N(C)NC(=O)c2cccc(C)c2)c2ccccc2n1`, the Tm shift relative to glycine control is 3.17%.

Take `O=C1COc2ccc(NC(=O)N3CCN(c4ccc(F)cc4)CC3)cc2N1`: the Tm shift relative to glycine control was -1.31%.

`COc1cc(OC)c(C(=O)NNC(=O)c2ccc(NS(=O)(=O)c3cccs3)cc2)cc1OC`: the Tm shift relative to glycine control was 0.08%.

As to `CCc1nc(Nc2ccc(NC(C)=O)cc2)c2oc3ccccc3c2n1`, the Tm shift relative to glycine control was 10% (active).

`COc1cccc(/C=N/Nc2cc(C)nc(-c3ccccc3O)n2)c1O`: the Tm shift relative to glycine control was 30.6% (active).

As for `Cc1ccc(O)c(NC(=S)NC(=O)COc2ccc(Br)cc2)c1`, the Tm shift relative to glycine control was 16.9% (active).

Regarding `CC(=O)Nc1ccc(-c2csc(NC(=O)Nc3ccccc3)n2)cc1`, the Tm shift relative to glycine control was 26.9% (active).

In the case of `COc1ccccc1C(=O)NC(=O)COC(=O)C1CC1`, the Tm shift relative to glycine control was -1.81%.

As to `c1ccc(COc2ccccc2CNCc2cccnc2)cc1`, the Tm shift relative to glycine control was -0.7%.

With `Cc1cccc(N=Nc2c(O)[nH]c3ccc(F)cc23)c1`, the Tm shift relative to glycine control was 10.2% (active).

Turning to `Cc1ccc(-c2c3c(=O)n(C)c(=O)n(C)c3cn2-n2cnnc2)cc1`, the Tm shift relative to glycine control is -0.82%.

Regarding `O=C(Nc1ccc(-c2csc(Nc3cccc(C(F)(F)F)c3)n2)cc1)c1cccc(C(F)(F)F)c1`, the Tm shift relative to glycine control is 25.4% (active).

Consider `COc1ccc(C(c2nnnn2Cc2cccs2)N2CCN(c3ccccc3)CC2)cc1OC` (stereo unspecified), for which the Tm shift relative to glycine control is 0%.

For `O=C(Nc1nnc(SCc2ccc(Cl)cc2Cl)s1)C1COc2ccccc2O1` (stereo unspecified), the Tm shift relative to glycine control is 15.3% (active).

In the case of `Cc1ccc(-c2cc(=O)[nH]c(NCc3ccccc3)n2)cc1`, the Tm shift relative to glycine control is -1.01%.

As for `N#Cc1cc([N+](=O)[O-])ccc1NC(=O)COC(=O)c1cnccn1`, the Tm shift relative to glycine control was 0.45%.

In the case of `O=C1CC(Cc2ccccc2)C(=O)N1c1ccc(Cl)cn1` (stereo unspecified), the Tm shift relative to glycine control is 1.69%.

Turning to `COC(=O)c1cn(C)c2ccc(S(=O)(=O)N3CC(C)CC(C)C3)cc2c1=O` (stereo unspecified), the Tm shift relative to glycine control is 1.34%.

With `CCOC(=O)C1CCN(CC(=O)Nc2ccc(OC)c(S(=O)(=O)N3CCCCC3)c2)CC1`, the Tm shift relative to glycine control was 0.25%.

Regarding `O=C(CN1C(=O)CCS(=O)(=O)c2ccccc21)NCc1ccc(F)cc1`, the Tm shift relative to glycine control was -2.05%.

For the molecule `COc1cccc(N2CC(C(=O)NCc3n[nH]c(=O)c4ccccc34)CC2=O)c1` (stereo unspecified), the Tm shift relative to glycine control was -0.43%.

For the molecule `O=C1c2ccccc2C(O)N1Cc1ccccc1` (stereo unspecified), the Tm shift relative to glycine control was 0.38%.

As to `Clc1ccc(Nc2ccc3ccccc3n2)cc1`, the Tm shift relative to glycine control was 45% (active).

Consider `Nc1cc(=O)nc(SCc2ccccc2)n1Cc1ccco1`, for which the Tm shift relative to glycine control is 10.8% (active).

As to `O=C(NCc1ccccc1)[C@H]1C[C@@H]1[C@H](NP(=O)(c1ccccc1)c1ccccc1)c1ccccc1`, the Tm shift relative to glycine control is -1.54%.

In the case of `O=C(Nc1nnc(CCN2CCCCC2)s1)c1cccc(Cl)c1`, the Tm shift relative to glycine control is -1.3%.

Regarding `Cc1cc(C(=O)COc2ccc(Br)cc2F)c(C)n1C1CC1`, the Tm shift relative to glycine control is 1.06%.

`Cc1ccccc1-n1c(C)cc(/C=C2\NC(=O)NC2=O)c1C`: the Tm shift relative to glycine control was -2.81%.

Regarding `CCC(C)(C)NC(=O)CN(C(=O)CCC(=O)Nc1nccs1)c1ccc2c(c1)OCO2`, the Tm shift relative to glycine control is -1.69%.

For `O=C(Cc1ccc(Cl)cc1)c1ccccc1`, the Tm shift relative to glycine control is -0.17%.

Regarding `COc1ccc2nc(Nc3nc4ccc(NC(C)=O)cc4s3)sc2c1`, the Tm shift relative to glycine control is 25.2% (active).

On to `NS(=O)(=O)c1ccc(NC(=S)Nc2ccc(Br)c(Cl)c2)cc1`, for which the Tm shift relative to glycine control is 26.7% (active).

On to `COc1ccc(C(=O)Nc2ccc(S(=O)(=O)NC(C)C)cc2)cc1`, for which the Tm shift relative to glycine control is 14% (active).

Regarding `O=C(COC(=O)COc1ccccc1F)Nc1cccc(S(=O)(=O)N2CCCCC2)c1`, the Tm shift relative to glycine control is -3.69%.

On to `CC1=C(C(=O)Nc2ccccc2)C(c2cccs2)C(C#N)=C(SCC#N)N1` (stereo unspecified), for which the Tm shift relative to glycine control was -11.3%.

As for `CCOc1ccc(-c2cc(C(=O)N/N=C/c3ccc(O)cc3)c3ccccc3n2)cc1`, the Tm shift relative to glycine control is 3.69%.

In the case of `N/C(=N\S(=O)(=O)c1cc(C(F)(F)F)cc(C(F)(F)F)c1)c1cccs1`, the Tm shift relative to glycine control is -1.45%.
